Source: PubChem BioAssay
Active and inactive are the calls of the source.

How the values were obtained:
Albumin (Bos taurus) = Albumin (Bos taurus) (UniProt P02769); experiment: bovine serum albumin binders on microarray, profiling panel, artefact control for SMM control protein annotation, biochemical, small-molecule microarray, Alexa647 label, 635/667 nm fluorescence (AID 1118); settings: BSA-A647 binding, fluorescence 635 nm, higher = more signal;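 also: score merges 667 nm emission intensity and signal-to-noise per printed compound spot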
Chain of Albumin (Bos taurus) (P02769 whole entry, looked up): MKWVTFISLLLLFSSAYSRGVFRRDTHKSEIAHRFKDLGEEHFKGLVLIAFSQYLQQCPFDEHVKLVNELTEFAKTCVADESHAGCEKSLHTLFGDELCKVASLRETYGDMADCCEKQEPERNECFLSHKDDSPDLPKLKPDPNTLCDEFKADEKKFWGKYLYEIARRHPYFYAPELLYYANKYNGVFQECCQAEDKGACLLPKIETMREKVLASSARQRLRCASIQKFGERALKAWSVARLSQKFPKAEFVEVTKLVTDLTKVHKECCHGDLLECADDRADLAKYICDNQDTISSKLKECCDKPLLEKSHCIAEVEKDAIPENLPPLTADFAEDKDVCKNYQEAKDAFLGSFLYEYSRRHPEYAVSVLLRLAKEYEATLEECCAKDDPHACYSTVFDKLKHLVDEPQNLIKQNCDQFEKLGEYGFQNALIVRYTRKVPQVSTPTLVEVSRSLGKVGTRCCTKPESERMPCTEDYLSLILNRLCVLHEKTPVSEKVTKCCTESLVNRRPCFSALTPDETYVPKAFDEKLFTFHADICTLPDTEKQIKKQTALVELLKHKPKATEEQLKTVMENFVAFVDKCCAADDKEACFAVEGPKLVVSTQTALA

[1] = small-molecule microarray binders of probe aXIP, primary screen, biochemical, NeuroSMM set, 635/667 nm fluorescence (AID 1119); settings: higher = more signal, called active from +8 up or from −8 down;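 also: probe is the protein aXip251-270 applied at 1 µg/mL to compound-printed slides; binding of probe to printed compounds measured as 667 nm fluorescence plus signal to noise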
[2] = small-molecule binders of probe aNOTCH3, primary screen, biochemical, small-molecule microarray, 635/667 nm fluorescence (AID 1120); settings: higher = more signal;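 also: probe is a biotin-tagged antibody raised against NOTCH3 rather than NOTCH3 protein; score merges spot fluorescence near 667 nm with spot signal to noise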
[3] = small-molecule binders of probe aNOTCH2, primary screen, biochemical, small-molecule microarray, 635/667 nm fluorescence (AID 1121); settings: higher = more signal;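 also: score merges feature fluorescence read at 667 nm with its signal to noise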
[4] = molecular target: Carbonic anhydrase 2 (Homo sapiens) (UniProt P00918); experiment: CAII small-molecule binders, profiling panel, biochemical, small-molecule microarray, Alexa647-labelled CAII (AID 1122); settings: CAII-A647 binding fluorescence, higher = more signal
[5] = COS7 lysate on small-molecule microarray, probe aHis, 635 nm (AID 1123); settings: COS7 cell lysate, fluorescence, higher = more signal;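 also: z-score combines 667nm fluorescence intensity with signal-to-noise per printed compound spot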
[6] = compound binding in COS7 lysate, probe aLAP1, primary screen, cell lysate, small-molecule microarray (AID 1124); settings: probe aLAP1, fluorescence, higher = more signal;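 also: lysate comes from COS7 cells expressing LAP1 and is applied at 0.3 µg/mL; score merges spot fluorescence near 667 nm with signal-to-noise over triplicate slides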
Sam68 (KHDRBS1) = experiment: Sam68 small-molecule binders, primary screen, biochemical, small-molecule microarray, 635 nm fluorescence (AID 1125); settings: small-molecule microarray binding, higher = more signal;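 also: score merges 667 nm channel intensity with signal to noise over triplicate slides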
[7] = tested on: Chordin-like protein 2 (CHRDL2); experiment: CHRDL2 small-molecule binders, primary screen, biochemical, small-molecule microarray, 635 nm fluorescence (AID 1126); settings: small-molecule microarray binding, fluorescence 635 nm; higher = more signal;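 also: printed compound slides probed with Chrdl2 protein at 4 µg/mL for 1 h at 4 C; score merges 667 nm emission intensity with signal to noise over three replicate slides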
[8] = molecular target: Concanavalin-A (Canavalia ensiformis) (UniProt P02866); experiment: ConA small-molecule binders, primary screen, artefact control for SMM control protein annotation, biochemical, small-molecule microarray, Alexa647 label, 635 nm (AID 1127); settings: ConA-A647 binding fluorescence, higher = more signal;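 also: z combines 667 nm emission intensity with signal-to-noise across three replicate slides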
Chain of Concanavalin-A (Canavalia ensiformis) (P02866 whole entry, looked up): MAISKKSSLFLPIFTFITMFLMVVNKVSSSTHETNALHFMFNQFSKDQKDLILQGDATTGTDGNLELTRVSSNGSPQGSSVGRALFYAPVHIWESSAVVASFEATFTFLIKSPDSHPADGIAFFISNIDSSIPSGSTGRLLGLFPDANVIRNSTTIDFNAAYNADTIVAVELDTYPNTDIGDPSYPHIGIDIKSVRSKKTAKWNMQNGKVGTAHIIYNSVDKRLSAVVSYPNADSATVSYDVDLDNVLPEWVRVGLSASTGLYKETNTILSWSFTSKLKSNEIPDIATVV

[9] = anti-His antibody binders, primary screen, artefact control for SMM control protein annotation, biochemical, small-molecule microarray, 635 nm fluorescence (AID 1128); settings: anti-His Alexa647 antibody binding, higher = more signal;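 also: score merges feature fluorescence with signal-to-noise for each printed compound spot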
[10] = tested on: Human papillomavirus type 1a E7 protein (residues 1-88); experiment: HPV1a E7 small-molecule binders, primary screen, biochemical, small-molecule microarray, residues 1-88, 635 nm (AID 1129); settings: small-molecule microarray binding, fluorescence 635 nm; higher = more signal
[11] = molecular target: Focal adhesion kinase 1 (Homo sapiens) (UniProt Q05397); experiment: small-molecule microarray binders of FAK, primary screen, biochemical, 635/667 nm fluorescence, BSA, DTT (AID 1130); settings: PTK2 binding, 635 nm fluorescence, higher = more signal;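 also: composite of spot emission at 667 nm and signal to noise over triplicate slides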
Chain of Focal adhesion kinase 1 (Homo sapiens) (Q05397 whole entry, looked up): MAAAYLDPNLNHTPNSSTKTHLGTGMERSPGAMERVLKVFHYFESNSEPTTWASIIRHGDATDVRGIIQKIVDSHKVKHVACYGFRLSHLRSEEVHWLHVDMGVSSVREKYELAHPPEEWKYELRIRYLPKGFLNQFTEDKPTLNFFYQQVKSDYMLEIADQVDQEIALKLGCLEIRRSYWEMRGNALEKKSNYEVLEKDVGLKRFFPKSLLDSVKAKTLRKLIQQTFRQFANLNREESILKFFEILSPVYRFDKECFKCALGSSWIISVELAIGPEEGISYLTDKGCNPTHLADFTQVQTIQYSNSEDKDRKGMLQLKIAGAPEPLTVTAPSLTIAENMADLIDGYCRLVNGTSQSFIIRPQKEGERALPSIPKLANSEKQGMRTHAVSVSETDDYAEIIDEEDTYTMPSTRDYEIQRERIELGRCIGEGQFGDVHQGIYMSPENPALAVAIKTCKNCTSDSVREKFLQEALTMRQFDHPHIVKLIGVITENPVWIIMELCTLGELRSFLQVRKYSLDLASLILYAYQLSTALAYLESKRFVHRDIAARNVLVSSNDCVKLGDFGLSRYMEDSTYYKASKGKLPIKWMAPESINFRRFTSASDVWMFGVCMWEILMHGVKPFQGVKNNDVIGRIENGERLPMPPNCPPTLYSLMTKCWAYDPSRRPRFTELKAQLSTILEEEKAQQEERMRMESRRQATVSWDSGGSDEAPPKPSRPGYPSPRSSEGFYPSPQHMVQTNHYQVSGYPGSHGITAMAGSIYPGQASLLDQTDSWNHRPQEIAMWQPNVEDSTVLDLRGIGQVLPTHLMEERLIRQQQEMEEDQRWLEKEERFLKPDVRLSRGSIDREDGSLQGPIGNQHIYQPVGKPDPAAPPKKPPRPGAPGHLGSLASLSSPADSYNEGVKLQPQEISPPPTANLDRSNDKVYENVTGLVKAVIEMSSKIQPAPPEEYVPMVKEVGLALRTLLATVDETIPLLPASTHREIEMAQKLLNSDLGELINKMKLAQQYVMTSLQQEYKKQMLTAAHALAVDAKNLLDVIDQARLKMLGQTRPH

[12] = tested on: Fibrinogen (Alexa647-labelled); experiment: fibrinogen binders on compound microarrays, profiling panel, artefact control for SMM control-protein annotation, biochemical, small-molecule microarray, 635/667 nm fluorescence (AID 1131); settings: fibrinogen-A647 binding fluorescence, higher = more signal;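 also: z-score merges 667 nm fluorescence with per-spot signal-to-noise over triplicate slides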
[13] = molecular target: Follistatin (Homo sapiens) (UniProt P19883); experiment: follistatin binders on small-molecule microarrays, primary screen, biochemical, small-molecule microarray, 635/667 nm fluorescence (AID 1132); settings: FST binding, 635 nm fluorescence, higher = more signal
Chain of Follistatin (Homo sapiens) (P19883 whole entry, looked up): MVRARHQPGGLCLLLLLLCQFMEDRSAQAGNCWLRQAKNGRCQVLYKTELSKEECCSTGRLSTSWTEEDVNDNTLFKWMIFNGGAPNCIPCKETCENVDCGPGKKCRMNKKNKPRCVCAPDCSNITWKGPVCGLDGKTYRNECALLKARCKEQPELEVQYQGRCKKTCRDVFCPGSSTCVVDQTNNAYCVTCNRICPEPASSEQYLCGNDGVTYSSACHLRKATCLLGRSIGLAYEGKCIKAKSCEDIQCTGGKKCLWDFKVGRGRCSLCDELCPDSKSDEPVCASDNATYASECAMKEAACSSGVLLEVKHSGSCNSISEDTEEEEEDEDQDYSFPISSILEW

[14] = molecular target: Fibroblast growth factor 2 (Homo sapiens) (UniProt P09038); experiment: FGF2 binders on small-molecule microarrays, primary screen, biochemical, small-molecule microarray, 635/667 nm fluorescence (AID 1133); settings: small-molecule microarray binding, FGF2, fluorescence 635/667; higher = more signal
Chain of Fibroblast growth factor 2 (Homo sapiens) (P09038 whole entry, looked up): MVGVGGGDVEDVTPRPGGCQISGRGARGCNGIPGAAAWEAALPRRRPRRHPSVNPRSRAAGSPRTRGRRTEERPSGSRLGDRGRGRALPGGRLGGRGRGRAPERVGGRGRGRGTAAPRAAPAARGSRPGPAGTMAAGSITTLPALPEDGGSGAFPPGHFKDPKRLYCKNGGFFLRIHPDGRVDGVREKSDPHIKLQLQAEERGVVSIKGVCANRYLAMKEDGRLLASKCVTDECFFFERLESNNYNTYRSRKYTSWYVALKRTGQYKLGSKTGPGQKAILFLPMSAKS

[15] = mitochondrial membrane potential change in A549 cells, profiling panel, cell-based, JC-1 fluorescence, basal, 24 h, 100 nL (AID 1138); settings: higher = more signal;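 also: A549 lung adenocarcinoma cells under basal conditions with no added stimulus; test concentration not given here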
Lefty1 = Lefty1 binders on small-molecule microarrays, primary screen, biochemical, small-molecule microarray, 635/667 nm fluorescence (AID 1139); settings: small-molecule microarray binding, fluorescence 635/667; higher = more signal
[16] = tested on: wheat germ agglutinin (Triticum aestivum), Alexa647-labelled; experiment: wheat germ agglutinin binders on compound microarrays, profiling panel, artefact control for SMM control-protein annotation, biochemical, small-molecule microarray, 635/667 nm fluorescence (AID 1140); settings: WGA-A647 binding, 635 nm fluorescence, higher = more signal;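 also: score merges 667 nm feature emission with signal to noise over triplicate slides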
[17] = molecular target: Luciferin 4-monooxygenase (Photinus pyralis) (UniProt P08659); experiment: firefly luciferase enzyme inhibitors, primary screen, biochemical, luminescence, purified enzyme, 2006 set (AID 1141); settings: SteadyGlo luminescence, 30 min, higher = more signal, called active from +8 up or from −8 down;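 also: cell-free assay with purified firefly luciferase at 100 ng per well in PBS; test concentration not given here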
Chain of Luciferin 4-monooxygenase (Photinus pyralis) (P08659 whole entry, looked up): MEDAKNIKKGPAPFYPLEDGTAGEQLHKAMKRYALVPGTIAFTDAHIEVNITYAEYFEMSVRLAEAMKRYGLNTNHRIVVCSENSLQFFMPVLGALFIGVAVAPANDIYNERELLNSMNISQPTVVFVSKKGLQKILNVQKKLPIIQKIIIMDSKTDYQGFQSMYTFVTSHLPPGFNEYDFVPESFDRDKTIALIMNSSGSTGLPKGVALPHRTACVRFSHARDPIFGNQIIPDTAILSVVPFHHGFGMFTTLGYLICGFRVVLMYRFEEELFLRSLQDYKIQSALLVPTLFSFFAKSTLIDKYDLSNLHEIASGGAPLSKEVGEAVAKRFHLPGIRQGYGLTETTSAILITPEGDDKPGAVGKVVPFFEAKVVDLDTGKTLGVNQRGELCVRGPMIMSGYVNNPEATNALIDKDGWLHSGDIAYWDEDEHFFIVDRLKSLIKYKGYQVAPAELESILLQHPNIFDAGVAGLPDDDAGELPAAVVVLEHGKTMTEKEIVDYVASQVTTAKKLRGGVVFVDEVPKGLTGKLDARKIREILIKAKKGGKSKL

Row | Compound | composite z-score (Albumin (Bos taurus)) | composite Z-score [1] | composite z-score [2] | composite z-score [3] | composite z-score [4] | composite z-score [5] | composite z-score [6] | composite z-score (Sam68 (KHDRBS1)) | composite z-score [7] | composite z-score [8] | composite z-score [9] | composite z-score [10] | composite z-score [11] | composite z-score [12] | composite z-score [13] | composite z-score [14] | z-score [15] | composite z-score (Lefty1) | composite z-score [16] | z-score [17]
1 | COC(=O)[C@@]1(Cc2ccc(OC)cc2)[C@H]2c3cc(C(=O)N(C)C)n(CCc4ccccn4)c3C[C@H]2CN1C(=O)c1ccccc1 | 0.928 | -0.0712 (inactive) | 1.28 | 0.689 | 0.461 | 1.06 | 0.272 | 0.221 | -0.764 | -0.138 | 0.429 | 0.815 | 0.933 | -1.04 | 0.0679 | -0.162 | -0.267 | -0.919 | 0.698 | 1.49 (inactive)
2 | CO[C@H]1O[C@H](CO)[C@@H](OC(=O)Nc2ccccc2)[C@H](OC(=O)Nc2ccccc2)[C@@H]1OC(=O)Nc1ccccc1 | 0.809 | -0.0073 (inactive) | 0.289 | -0.0847 | 0.824 | 1.29 | 0.947 | 1.3 | 0.136 | 1.12 | 0.865 | 1.25 | 0.806 | 1.01 | 1.3 | 0.412 | -0.115 | 0.464 | 0.833 | 0.713 (inactive)
3 | COc1ccc([Si](C)(C)[C@@H]2[C@@H](CCO)O[C@]3(C(=O)N(Cc4ccc(N(C=O)c5ccccc5)cc4)c4ccccc43)[C@H]2C)cc1 | 0.842 | -0.119 (inactive) | 0.0842 | -0.0621 | 0.285 | 0.313 | -0.456 | 0.495 | -0.402 | 0.786 | 0.297 | 0.34 | 0.0744 | 0.845 | 0.735 | 0.526 | -0.0272 | 0.0434 | 1.06 | 0.0379 (inactive)
4 | O=C(CS)NCCCCCCNC(=O)[C@@H]1C[C@@H]2C(=O)NCC(=O)N2[C@@H]1c1cccc(OCCO)c1 | -0.607 | 0.359 (inactive) | -0.446 | -0.398 | 0.679 | 2.91 | 0.71 | 0.318 | 0.26 | 0.625 | 3.13 | 1.23 | 0.69 | -0.993 | 0.998 | 1.4 | 0.609 | -0.408 | -0.56 | -1.02 (inactive)
5 | CO[C@H]1O[C@H](CO)[C@@H](OC(=O)Nc2cccc(F)c2)[C@H](OC(=O)Nc2ccccc2)[C@@H]1OC(=O)Nc1ccccc1 | 0.875 | 0.311 (inactive) | 0.138 | 0.003 | 0.555 | 2.54 | 1.02 | 1.3 | -0.219 | 0.724 | 1.16 | 1.22 | 0.919 | 0.973 | 0.518 | 0.843 | 0.0874 | -0.105 | 1.27 | 0.0107 (inactive)
6 | CCCc1cc2c(n1Cc1cc(F)cc(F)c1)C(C)C1CN(C(=O)c3ccccc3)C(C)(C(=O)OC)C21 (stereo not given) | 1 | 0.723 (inactive) | 0.272 | 0.341 | 0.633 | 3.26 | 1.07 | 1.22 | -0.255 | 1.11 | 2.15 | 1.24 | 2.09 | 0.982 | 0.542 | -0.48 | 1.24 | -0.311 | 1.01 | -1.15 (inactive)
7 | C=C(CCCC)C(=O)CC[C@@H](OC(=O)c1ccccc1-c1ccccc1C(=O)O)c1ccc(OCCO)cc1 | -0.873 | 0.0426 (inactive) | -0.185 | -0.125 | 0.437 | 0.121 | -0.102 | 0.684 | 0.876 | 0.829 | -0.54 | 0.0862 | -0.72 | -0.277 | 1.42 | 1.37 | 0.118 | 0.797 | 0.427 | -2.06 (inactive)
8 | CCOC(=O)C1=C[C@@H](C(C)(C)C)N(S(=O)(=O)c2ccc(C)cc2)[C@H]1c1ccc(F)cc1 | 0.316 | -0.171 (inactive) | 0.169 | -0.0254 | 0.287 | 1.61 | 0.397 | 1.29 | 0.16 | 0.819 | 0.416 | 1.21 | -0.225 | 0.939 | 1.05 | 0.553 | 3.65 | 0.96 | 0.723 | 1.53 (inactive)
9 | CC(C)C(=C=CC[C@@H](O)c1ccc(OCCO)cc1)C[C@@H](O)c1ccccn1 | -0.363 | 1.24 (inactive) | 0.0553 | -0.13 | 0.368 | -0.0995 | 0.33 | 0.726 | 1.38 | 0.817 | -0.449 | -0.251 | -0.542 | 0.819 | 1.58 | 1.78 | -0.306 | 1.51 | -0.187 | -0.069 (inactive)
10 | C=CCC(OC(C)=O)[C@@H]1[C@@H](N(Cc2ccc(-c3ccccc3)cc2)C(=O)c2cccc3ccccc23)c2cc(OCCCO)ccc2N1C(=O)c1ccc(-c2ccccc2)cc1 (stereo not given in full) | -0.0695 | 0.45 (inactive) | 0.0897 | -0.0783 | 0.175 | 1.17 | 0.674 | 0.316 | 0.111 | -0.249 | -0.722 | 0.521 | 0.0082 | 0.56 | 0.435 | -0.0136 | 1.68 | -0.111 | 0.556 | -0.52 (inactive)
11 | COC(=O)[C@H](Cc1ccccc1)N1CC2=C[C@@H](C3CC3)n3c(=O)n(C)c(=O)n3[C@H]2[C@@H]1[C@@H](O)Cc1ccccc1 | 0.503 | 0.133 (inactive) | 0.0562 | -0.115 | 0.298 | 0.653 | 0.0511 | 1.18 | 0.162 | 0.658 | 0.0823 | 0.881 | 0.148 | 0.588 | 0.898 | 0.212 | 1.58 | 0.972 | 0.0263 | -0.126 (inactive)
